Assay outcomes: PubChem BioAssay, Broad Institute
A selection follows.
aSyn 5UTR act: Activators via SNCA 5'UTR binding, MLPCN | alpha-synuclein 5'UTR reporter, activators screen | activity score, % (tested at 7.5 µM), hits read low | 7.1% of 300,000 active | AID 1814, 2009; in the data active = activity score below about -60%
Numbers without * were called inactive.

Screening CC(C)CNc1nc(N)c([N+](=O)[O-])c(NCC2CCCO2)n1 (stereo not drawn) returned aSyn 5UTR act 51.
`O=C(/C=C1\SC(=O)N(CC(=O)Nc2ccc(F)cc2)C1=O)Nc1ccc(Cl)cc1` gave aSyn 5UTR act -196*.
Screening CN(C)S(=O)(=O)c1cccc(-c2nnc(-c3ccccc3)o2)c1 returned aSyn 5UTR act -113*.
Screening CC(C)c1ccc(NC(=O)C2CC3CCC2C3)cc1 (stereo not drawn) returned aSyn 5UTR act -197*.
O=C(NC(=S)Nc1ccccc1)c1ccc(-c2ccccc2)cc1 was read as aSyn 5UTR act -102*.
`Cc1ccccc1-c1nnn(Cc2ccc(F)cc2Cl)n1` gave aSyn 5UTR act -86*.
`COc1ccc2nc(SCc3ccccc3C)nc(C)c2c1` gave aSyn 5UTR act -107*.
`C/C(=N\NC(=O)c1sccc1C)c1ccncc1` gave aSyn 5UTR act -108*.
Cc1n[nH]c(=S)n1/N=C/c1ccc(OCc2ccc(Cl)cc2)cc1 was read as aSyn 5UTR act -99*.
Cc1cc(/C=C(\C#N)C(=O)NCc2cccs2)c(C)n1-c1ccccc1F was read as aSyn 5UTR act -240*.
CCOc1ccc(NC(=O)CSc2nncc(=O)[nH]2)cc1 was read as aSyn 5UTR act -76*.
Screening CCOC(=O)C1=C(N)n2c(s/c(=C\c3cccnc3)c2=O)=C(C(=O)OC)C1c1cccnc1 (stereo not drawn) returned aSyn 5UTR act -66*.
O=C1/C(=C\c2ccco2)NC(=S)N1c1ccccc1 was read as aSyn 5UTR act -84*.
`Cc1ccc(O)c(NC(=O)c2cc(-c3ccc(F)cc3)on2)c1` gave aSyn 5UTR act -147*.
CCOc1ccc(NC(=O)c2ccc3nccnc3c2)cc1 was read as aSyn 5UTR act -113*.
`CC(=O)NC(c1ccco1)c1ccc2cccnc2c1O` (stereo not drawn) gave aSyn 5UTR act 77.
`COCCCNC(=S)NNC(=O)C1CC1c1ccc(C(C)(C)C)cc1` (stereo not drawn) gave aSyn 5UTR act -100*.
`COc1ccccc1NC(=O)c1ccc2nc(C)sc2c1` gave aSyn 5UTR act -105*.
`Clc1ccc(OCCSc2ncccn2)c(Br)c1` gave aSyn 5UTR act -114*.
Cc1cs/c(=N\N=C\c2cccc([N+](=O)[O-])c2)n1Cc1ccco1 was read as aSyn 5UTR act -97*.
`COc1ccc(/C=C(\C#N)c2nc3ccc(C)cc3[nH]2)cc1Oc1ccc(C(F)(F)F)cc1[N+](=O)[O-]` gave aSyn 5UTR act -85*.
Fc1ccc(-c2csc(Nc3ccccn3)n2)cc1 was read as aSyn 5UTR act -77*.
CCOc1ccc(/C=C2\SC(=S)N(CCCC(=O)NCCCN3CCOCC3)C2=O)cc1 was read as aSyn 5UTR act 84.
CSc1nc(/C=C2\C=Nc3ccccc32)c(O)n1C was read as aSyn 5UTR act -152*.
`Clc1ccc(-n2ncc3c(NCc4ccc5c(c4)OCO5)ncnc32)cc1` gave aSyn 5UTR act -81*.
`Cc1occc1-c1nnc(SCC(=O)Nc2ccccn2)o1` gave aSyn 5UTR act -115*.
Cc1ccc(NC(=O)c2ccc(OC(=O)C(C)Oc3ccc(Cl)cc3C)cc2)cc1 (stereo not drawn) was read as aSyn 5UTR act -128*.
Screening Cc1cccc2sc(NC(=O)C3CCCO3)nc12 (stereo not drawn) returned aSyn 5UTR act -126*.
For Cc1cccc(C(=O)N2CCCC(c3nc(-c4ccc(C)o4)no3)C2)c1 (stereo not drawn) the results were aSyn 5UTR act -145*.
For CCOc1ccc(-c2c(=O)n(OCc3ccc([N+](=O)[O-])cc3)c3ccccc3[n+]2[O-])cc1 the results were aSyn 5UTR act -178*.
For Cc1oc(=O)c(NC(=O)c2ccccc2)cc1C(=O)c1ccccc1 the results were aSyn 5UTR act -205*.
Cc1ccc(NC(=O)N/C=C/c2ccc(Cl)cc2)cc1 was read as aSyn 5UTR act -94*.
Screening Cc1ccc(C(=O)Nc2nccs2)s1 returned aSyn 5UTR act -87*.
For Cc1ccc(-n2nc3ccc(N)cc3n2)c(C)c1 the results were aSyn 5UTR act 66.
Screening CN(C)S(=O)(=O)c1cccc(NC(=S)N/N=C/c2cc(Br)ccc2O)c1 returned aSyn 5UTR act 69.
`COc1ccc2nc(NC(=O)c3cccs3)sc2c1` gave aSyn 5UTR act -78*.
Screening CC(C)Oc1cccc(-c2cc(C(=O)N3CCN(c4ncccn4)CC3)c3ccccc3n2)c1 returned aSyn 5UTR act -64*.
For Cc1cc(NC(=O)NC(=O)c2cccc(OC(F)(F)C(F)F)c2)n[nH]1 the results were aSyn 5UTR act -119*.
For Cc1ccc(/C(N)=N/OC(=O)N2CCOCC2)cc1 the results were aSyn 5UTR act -62*.
`Fc1ccc(/C=N/Nc2ccccn2)cc1` gave aSyn 5UTR act -120*.
`COCc1nn2c(N)c(-c3ccccc3)cnc2c1-c1ccccc1` gave aSyn 5UTR act -106*.
For O=C(NC1=NCCS1)c1ccc(OCC2CCCO2)cc1 (stereo not drawn) the results were aSyn 5UTR act -77*.
For CC(C)C(=O)OCC(=O)Nc1ccc(N=Nc2ccccc2)cc1 the results were aSyn 5UTR act -186*.
O=C(Nc1ccccc1C(F)(F)F)c1ccc2nccnc2c1 was read as aSyn 5UTR act -89*.
For Cc1c(Cl)c(C(=O)NNC(=S)Nc2ccc(F)cc2)nn1C the results were aSyn 5UTR act -70*.
`COc1ccc(COc2ccc3c(C)cc(=O)oc3c2)cc1` gave aSyn 5UTR act -131*.
Screening O=C(c1ccc(-c2ccc(Cl)cc2Cl)o1)N1CCOCC1 returned aSyn 5UTR act -104*.
O=C(N/N=C1\CCc2ccccc21)c1ccncc1 was read as aSyn 5UTR act -160*.
`Cc1ccc(NCCC(=O)c2ccc(Cl)cc2)cc1C` gave aSyn 5UTR act -99*.
Screening Nc1c(C(=O)Nc2ccccc2)sc2nc(-c3ccco3)ccc12 returned aSyn 5UTR act -176*.
Screening c1csc(-c2cnc3ccccc3n2)c1 returned aSyn 5UTR act -108*.
Screening O=C(Nc1ccccc1O)c1c(O)c2c([nH]c1=O)CCCC2 returned aSyn 5UTR act -182*.
COCCn1c(C)cc(C(=O)Cn2nc(C(=O)O)c3ccccc3c2=O)c1C was read as aSyn 5UTR act -116*.
For CN(C)CCCN(C(=O)c1ccc(S(=O)(=O)N2CCc3ccccc32)cc1)c1nc2ccc(Cl)cc2s1 the results were aSyn 5UTR act 58.
Screening CCN(CC)c1ccc(/C=N/NC(=O)c2ccccn2)cc1 returned aSyn 5UTR act -125*.
For CC(C)(C)Cc1nc(-c2ccccn2)no1 the results were aSyn 5UTR act -99*.
N/C(=N/OC(=O)c1ccc(Cl)cc1)c1ncc([N+](=O)[O-])s1 was read as aSyn 5UTR act -78*.
N#Cc1ccsc1NC(=O)CCc1ccccc1 was read as aSyn 5UTR act -81*.
Screening CC(C)(C)C(=O)Cn1ncc(N2CCCC2)c(Br)c1=O returned aSyn 5UTR act -72*.
Screening COC(=O)c1ccccc1NC(=O)c1ccc2c(c1)OCCCO2 returned aSyn 5UTR act -85*.
COCc1c(C(=O)Nc2ccc(Cl)cc2F)oc2ccccc12 was read as aSyn 5UTR act -116*.
For CCOCC(=O)Nc1c(C(=O)Nc2ccc(OC)cc2OC)oc2ccccc12 the results were aSyn 5UTR act -82*.
For Cc1ccc(C(=O)Nc2ccc3c(c2)OCO3)cc1Cl the results were aSyn 5UTR act -123*.
For CCOc1ccc(-c2cn3ccccc3n2)cc1[N+](=O)[O-] the results were aSyn 5UTR act -160*.
Screening CCCCCCc1nnc(NC(=O)c2ccco2)s1 returned aSyn 5UTR act -67*.
`O=c1c2cc(-c3ccccc3)sc2nc2n1N=C(c1ccccc1)CS2` gave aSyn 5UTR act -142*.
